Experiment [1] is described as follows: Tertiary RLuc qRT-PCR qHTS assay for Zika virus inhibitors (AID 1347169). Further: nearly all actives have a fitted effect of over 55% in size. Further: potency means the concentration at half of the fitted maximal effect. On activity change, negative = inhibition: top concentration of the series differs between compounds; on the % scale 0 is the no-effect control and ±100 the full control effect. Put shortly:
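Vero cells (1,000/well) infected with recombinant ZIKV-RLuc (Cambodian) at MOI 1-2 after compound addition, 48-72 hrs at 37 degrees C. Live-cell Renilla luciferase substrate added; luminescence read after 1-1.5 hrs.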

Experiment [2] in a line: OV-KATE Cancer Cell Toxicity qHTS against the NCATS CANVASS Library (AID 1347345). Further: on the % scale 0 is the no-effect control and ±100 the full control effect. The procedure, abridged: (§1)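 ATP content after 72 h treatment, detected by CellTiter-Glo luminescence (15min room-temperature development), reflects cell viability. Wells contained 1000 cells and received compounds at 11 concentrations.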
A short description of experiment [3]: HPAF-II Cancer Cell Toxicity qHTS against the NCATS CANVASS Library (AID 1347346). Further: series mostly up to about 38 µM; on the % scale 0 is the no-effect control and ±100 the full control effect; nearly all actives have a fitted effect of over 55% in size. The procedure, abridged: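 1000 HPAF-II cells/well; 4 h pre-incubation; 11-pnt compound titration; 72 h, 37 degrees C/5% CO2; CellTiter-Glo, 15 min RT; luminescence read.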
Experiment [4] can be described thus: UWB1.289 Cancer Cell Toxicity qHTS against the NCATS CANVASS Library (AID 1347347). Further: series mostly up to about 38 µM; on the % scale 0 is the no-effect control and ±100 the full control effect; nearly all actives have a fitted effect of over 60% in size. Put shortly:
as §1

Experiment [5] in a line: OV-SAHO Cancer Cell Toxicity qHTS against the NCATS CANVASS Library (AID 1347348). Further: series mostly up to about 38 µM; on the % scale 0 is the no-effect control and ±100 the full control effect; nearly all actives have a fitted effect of over 55% in size. Put shortly: as §1
Experiment [6] can be described thus: Panc-1005 Cancer Cell Toxicity qHTS against the NCATS CANVASS Library (AID 1347349). Further: series mostly up to about 38 µM; on the % scale 0 is the no-effect control and ±100 the full control effect; nearly all actives have a fitted effect of over 60% in size. The procedure, abridged:
as §1

Experiment [7] can be described thus: SW1088 Cancer Cell Toxicity qHTS against the NCATS CANVASS Library (AID 1347350). Further: series mostly up to about 38 µM; on the % scale 0 is the no-effect control and ±100 the full control effect; nearly all actives have a fitted effect of over 75% in size. Put shortly:
as §1

The nature of experiment [8]: U-118MG Cancer Cell Toxicity qHTS against the NCATS CANVASS Library (AID 1347351). The note with it: outcome: dose series up to 38.3 µM. Put shortly:
as §1

A short description of experiment [9]: COV-362 Cancer Cell Toxicity qHTS against the NCATS CANVASS Library (AID 1347352). Further: series mostly up to about 38 µM; on the % scale 0 is the no-effect control and ±100 the full control effect. Put shortly:
(§2)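 1000 cells/well, 4 h pre-incubation 37 °C/5% CO2; 11-pnt titration; 72 h; CellTiter-Glo 15 min RT, luminescence.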

Experiment [10] can be described thus: A2780 Cisplatin Sensitive Ovarian Cancer Cell Toxicity qHTS against the NCATS CANVASS Library (AID 1347353). Further: series mostly up to about 46 µM; on the % scale 0 is the no-effect control and ±100 the full control effect; nearly all actives have a fitted effect of over 60% in size. The procedure, abridged:
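750 cells/well, 4 h settle; 11-pt cpd titration; 72 h, 37 °C, 5% CO2; ATPLite 10 min RT; luminescence read.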

Experiment [11] can be described thus: UWB1.289-WTBRCA1 Cancer Cell Toxicity qHTS against the NCATS CANVASS Library (AID 1347354). The note with it: outcome: dose series up to 38.3 µM. Put shortly:
as §2

The nature of experiment [12]: HEK-293 Cancer Cell Toxicity qHTS against the NCATS CANVASS Library (AID 1347355). Further: series mostly up to about 46 µM; on the % scale 0 is the no-effect control and ±100 the full control effect; nearly all actives have a fitted effect of over 65% in size. Put shortly:
as §2

Experiment [13] is described as follows: HPAF-II 24hr Apoptosis Induction qHTS against the NCATS CANVASS Library (AID 1347356). Further: 0% is about no effect. The procedure, abridged: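 500 HPAF-II cells/well; compounds in 11-pnt qHTS; 24 h, 37 C/5% CO2; Caspase-Glo 3/7 added, 15 min RT dark; luminescence read. Doxorubicin control.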
Experiment [14] can be described thus: HEK293 18hr Apoptosis Induction qHTS against the NCATS CANVASS Library (AID 1347357). Further: 0% is about no effect. Put shortly:
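HEK293 cells (500/well, DMEM + 10% FBS) treated with an 11-point series for 18 h at 37 degrees C. Caspase-3/7 activity read by Caspase-Glo luminescence after 15 min at room temperature.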

Experiment [15] can be described thus: HPAF-II 12hr Apoptosis Induction qHTS against the NCATS CANVASS Library (AID 1347358). Further: 0% is about no effect. Put shortly:
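Caspase-Glo 3/7 luminescence (DEVD substrate) reports caspase activity in HPAF-II cells after 12 h compound treatment at 37 degrees C. Compounds were tested in an 11-point series. Doxorubicin served as control.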

Experiment [16] can be described thus: HEK293 24hr Apoptosis Induction qHTS against the NCATS CANVASS Library (AID 1347359). Further: 0% is about no effect. Put shortly: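 HEK293 cells (500/well, DMEM + 10% FBS) were exposed to compounds in an 11-point series for 24 hours at 37 degrees C, then caspase-3/7 activity was read by Caspase-Glo DEVD luciferase luminescence after 15 min.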
The nature of experiment [17]: HPAF-II 18hr Apoptosis Induction qHTS against the NCATS CANVASS Library (AID 1347360). Further: 0% is about no effect. Put shortly: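 HPAF-II cells at 500/well were exposed for 18 h at 37 C to an 11-point compound series. Caspase-3/7 activity was read by Caspase-Glo luminescence after 15 min at RT.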
The nature of experiment [18]: HEK293 12hr Apoptosis Induction qHTS against the NCATS CANVASS Library (AID 1347361). Further: 0% is about no effect. The procedure, abridged: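 HEK293 cells (500/well) were exposed to an 11-point qHTS concentration series for 12 hours at 37 degrees C. Caspase-3/7 activity was then read by DEVD-substrate luciferase luminescence after 15 min at room temperature.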
In experiment [19] the test system is NAD(P)H diaphorase (Clostridium kluyveri). Description: Diaphorse counterscreen qHTS: Assay Interference Panel against the NCATS CANVASS Library (AID 1347362). Further: 0% is about no effect. The procedure, abridged: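 Clostridium kluyveri diaphorase in PBS with 0.01% Tween-20 was preincubated 15 min at room temperature in the dark with compounds (11-point series). Resorufin fluorescence (ex 525/20, em 598/25) was read 5 min after adding resazurin/NADH.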

In experiment [20] the target is Luciferin 4-monooxygenase (Photinus pyralis) (UniProt P08659). Description: Firefly luciferase counterscreen qHTS: Assay Interference Panel against the NCATS CANVASS Library (AID 1347363). Further: potency means the concentration at half of the fitted maximal effect. On activity change, negative = inhibition: series mostly up to about 57 µM; 0% is about no effect. Put shortly: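 Purified P. pyralis luciferase was added to compounds (11-point series) preincubated 15 min at room temperature with substrate containing 0.013 mM D-luciferin and 0.013 mM ATP; luminescence was read after 5 min.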

Unmarked numbers belong to inactive results. Inconclusive results are not listed. The source made the active and inactive calls. The call rests on the fitted dose curve; in most records, active means well fitted curve in the direction sought with a large enough effect; inconclusive means small, poorly fitted or top-dose-only effect, or another doubt; inactive means no such curve, though single readings can be large; an effect the other way counts as inactive or inconclusive. Where a SMILES comes first, the peptide text is derived from it.

Luciferin 4-monooxygenase (Photinus pyralis), sequence (P08659 whole entry, looked up): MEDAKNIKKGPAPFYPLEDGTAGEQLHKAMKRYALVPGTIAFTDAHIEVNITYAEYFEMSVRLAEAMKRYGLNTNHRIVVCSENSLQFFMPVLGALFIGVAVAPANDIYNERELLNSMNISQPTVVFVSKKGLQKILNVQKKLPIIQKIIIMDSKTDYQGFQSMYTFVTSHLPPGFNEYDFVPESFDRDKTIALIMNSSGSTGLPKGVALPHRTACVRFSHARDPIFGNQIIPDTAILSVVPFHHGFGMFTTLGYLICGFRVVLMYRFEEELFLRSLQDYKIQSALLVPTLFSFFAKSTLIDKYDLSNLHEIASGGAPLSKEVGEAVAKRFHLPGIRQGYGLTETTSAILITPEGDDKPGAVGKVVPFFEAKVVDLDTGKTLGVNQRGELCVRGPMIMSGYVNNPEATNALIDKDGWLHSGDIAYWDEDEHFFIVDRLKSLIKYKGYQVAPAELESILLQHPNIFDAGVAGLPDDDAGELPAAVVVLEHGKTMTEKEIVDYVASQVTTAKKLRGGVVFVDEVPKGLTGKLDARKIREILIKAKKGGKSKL

Take `COc1cc(CCCO)ccc1O[C@@H]1O[C@H](CO)[C@@H](O)[C@H](O)[C@H]1O`: the Potency result in experiment [1] is “inactive”.
Turning to `CC(C)CC(c1c(O)c(C=O)c(O)c(C=O)c1O)C1CCC(C)(O)C2CC(C(C)(C)O)CCC12C` (stereo unspecified), in experiment [1], the Potency result was “inactive”.
Same read-out and setting: the same measure for `CC(=O)OC12CC(C)C(OC(=O)c3ccccc3)C1/C=C(/C)C(OC(=O)c1ccccc1)CC(=O)C(C)(C)/C=C/C(C)C2=O` (stereo unspecified): 2.76 µM (active); for `O=C(O)CC1CCC(c2ccc(-c3ccc(Nc4ccc(C(F)(F)F)nc4)cn3)cc2)CC1` (stereo unspecified): 16.5 µM (active); for `CC1C(O)C(O)C2C(C(=O)OCCc3ccc(O)cc3)=COC(O[C@@H]3O[C@H](CO)[C@@H](O)[C@H](O)[C@H]3O)C12` (stereo partly specified): “inactive”.
As for `O=C(O)C1(c2ccc(-c3ccc(Cl)c(Cl)c3)c(F)c2)CC1`, the Potency result in experiment [1] was “inactive”.
With `CC(C)c1ccc2c(c1)CCC1[C@](C)(C(=O)O)CCC[C@]21C` (stereo partly specified), the result in experiment [2], in experiment [3], in experiment [4], in experiment [5], in experiment [6] and in experiment [8] was inactive. For the same molecule, the call in [9], in experiment [10], in experiment [11], in [12], in experiment [13] and in experiment [14] was inactive. Further, the outcome in experiment [15], in experiment [16], in experiment [17], in experiment [18] and in experiment [19] was inactive. The Potency entry in [7] and in experiment [20] was “inactive” in each case.
On to `O=C(Nc1ccccc1)Nc1ccc(-c2ccc(C(=O)C3CCCC3C(=O)O)cc2)cc1` (stereo unspecified), for which the Potency result in [1] was “inactive”.
Same read-out and setting: for `CO[C@H]1c2cc(C(C)C)c(O)c(O)c2[C@@]23CCCC(C)(C)C2[C@@H]1OC3=O` (stereo partly specified) the value was “inactive”; for `CC(C)=CCC[C@@](C)(O)[C@H]1CC[C@]2(C)[C@@H]1[C@H](O)CC1[C@@]3(C)CC[C@H](O[C@@H]4O[C@H](CO)[C@@H](O)[C@H](O)[C@H]4O[C@@H]4O[C@H](CO)[C@@H](O)[C@H](O)[C@H]4O)C(C)(C)[C@@H]3CC[C@]12C` (stereo partly specified), “inactive”; for `COc1cccc(OC)c1-c1cc(C(=O)N[C@@H](CC(C)C)C(=O)O)nn1-c1ccnc2cc(Cl)ccc12`, “inactive”.
Still for that read-out and setting: the same measure for `COc1ccc(C2C(C(=O)O)C(C(=O)O)C2c2ccc(OC)cc2O[C@@H]2O[C@H](CO)[C@@H](O)[C@H](O)[C@H]2O)c(O[C@@H]2O[C@H](CO)[C@@H](O)[C@H](O)[C@H]2O)c1` (stereo partly specified): “inactive”.
Consider `O=C(/C=C/C=C/c1ccc2c(c1)OCO2)N1CCCCC1`, for which the call in experiment [2], in experiment [5], in experiment [8], in experiment [9], in [11] and in [13] was inactive. Also, the call in experiment [14], in [15], in experiment [16], in [17], in experiment [18] and in experiment [19] was inactive. The Potency result in [7] was “inactive”. The Potency in [20] was 6.8 µM (active).
Turning to `CSCC[C@H](NC(=O)[C@H](CO)NC(=O)[C@H](CCC(=O)O)NC(C)=O)C(=O)N[C@H](C=O)CC(=O)O` (Ac-ESMD-aldehyde), the activity change, negative = inhibition in experiment [1] is -0.374% [at 5.25 µM].
Regarding `COc1cc2c(c(OC)c1O)C(c1ccc(O)cc1)C1C(=O)OC3C(COC(=O)C1=C2)OC(CO)(OC1OC(COC(=O)/C=C/c2ccc(OC4OC(C)C(O)C(O)C4O)cc2)C(O)C(O)C1O)C3O` (stereo unspecified), the Potency entry in experiment [1] was “inactive”.

(Values after PubChem BioAssay (NCATS).)
